SMILES strings stand for the structures. About 79,000 compounds went through this panel and 15% of them were active in at least one assay; those are over-represented in the sample as a whole. Active and inactive are the calls of the source. No stated cut-off is given here; in the data, active means growth inhibition above about 70%; inactive means the rest.

This test is described as follows: NCI Yeast Anticancer Drug Screen. Data for the mlh1 rad18 strain (AID 175). The note with it: S. cerevisiae mlh1 rad18 strain growth inhibition; at 50.0 µM; stronger effect = higher value. On the procedure:
Growth inhibition of yeast strains with defined genetic alterations is measured as a screen for potential anti-cancer activity. Selected strains with alterations in DNA damage repair or cell cycle control were exposed to compounds and growth inhibition was measured relative to vehicle treated controls. The strain used in this assay is mlh1 rad18
For `OC(c1ccc(F)cc1)(c1cccs1)C1CC1` (stereo not given), the growth inhibition was -20.2% (inactive).
As to `N#C/C(=C1C=C/C(=N/O)C(Br)=C/1)c1ccccc1`, the growth inhibition was 22% (inactive).
`CN1C2CCC1CC(OC(=O)C(O)c1ccccc1)C2` (stereo not given): the growth inhibition is 7.45% (inactive).
Take `C[C@@H]1CC[C@H]2C(C)(C)[C@H]3C[C@@]12CC[C@@]3(C)O`: the growth inhibition is -18.6% (inactive).
Under `CCCCCCCCCCCC(O)CCCCC` (stereo not given) stands -38.9% (inactive); under `COc1cc(C(=O)N/N=C/c2ccc(N(C)C)cc2)cc(OC)c1OC`, -20.8% (inactive).
Under `CCCCCCCCCC(=O)CC(=O)c1c(O)cc(O)cc1O` stands 91.7% (active); under `COc1cc(Oc2c(C)c(Cl)c(OC)c(Cl)c2OC)c2c(c1Cl)COC2=O`, 22.8% (inactive); under `COc1ccc(/C(C#N)=C2C=C(Cl)/C(=N/O)C=C/2Cl)cc1`, -19.2% (inactive).
With `C/C=C(/C)N(C(C)=O)N(C(C)=O)c1ccc([N+](=O)[O-])cc1[N+](=O)[O-]`, the growth inhibition is -3.3% (inactive).
Under `O=C1CC(c2ccccc2)NCCCCN2CC(CN1)C(C(O)c1ccccc1)C2=O` (stereo not given) stands -49% (inactive).
As to `CCC1OC2(C)CC(C#N)(C#N)C1(C#N)C(=N)O2` (stereo not given), the growth inhibition is -10.7% (inactive).
With `Cc1ccc(-c2noc(CC(=O)c3ccc([N+](=O)[O-])cc3)n2)cc1` the figure was 38.8% (inactive).
In the case of `O=C1c2ccccc2C(=O)N1/N=C/c1cc(Br)ccc1O`, the growth inhibition was 10.4% (inactive).
With `OC1CCC2CN3CCc4c([nH]c5ccccc45)C3CC2C1` (stereo not given), the growth inhibition was 27.8% (inactive).
`COc1ccc(/C=C(\C#N)c2ccc(C)cc2)cc1OC`: the growth inhibition was 38.1% (inactive).
With `CC(=N\N=C\c1ccccn1)/C(C)=N/N=C/c1ccccn1`, the growth inhibition was -53.3% (inactive).
As to `C[n+]1ccccc1/C=C/c1cccc(O)c1`, the growth inhibition is 17.8% (inactive).
Under `CCOC(=O)CC(=O)c1ccc(C)cc1` stands 9.75% (inactive).
Regarding `[O-]c1ccccc1/C=N/C(/N=C/c1ccccc1[O-])c1ccccc1O.[O-]c1ccccc1/C=N/C(/N=C/c1ccccc1[O-])c1ccccc1O.[Zr+4]`, the growth inhibition is 2.4% (inactive).
`COc1cc(/C=C2\CN(C)C(=O)C2=O)ccc1O`: the growth inhibition is -12.2% (inactive).
Under `CC1=CC(=O)c2ccc(C)cc2C1=O` stands 5.85% (inactive); under `NC(Cc1ccc(S(=O)(=O)O)cc1)C(=O)NC(Cc1ccc(S(=O)(=O)O)cc1)C(=O)NC(Cc1ccc(S(=O)(=O)O)cc1)C(=O)NC(Cc1ccc(S(=O)(=O)O)cc1)C(=O)O` (stereo not given), 8.85% (inactive).
With `Oc1cc(Br)ccc1C=Nc1ccc(N2CCCCC2)cc1` the figure was 17.8% (inactive).
Under `COc1cc(/C=N/n2cnnc2)cc(OC)c1OC` stands -13.7% (inactive); under `O=Cc1ccc2c(c1Cl)C(=O)c1ccccc1C2=O`, 68.3% (inactive).
As for `C[n+]1ccc(/C=C\c2ccc3c(c2)OCO3)cc1`, the growth inhibition was 2.6% (inactive).
With `O=C(O)c1ccc(NCn2c(=S)[nH]c3ccccc32)cc1O` the figure was -16.2% (inactive); with `Clc1ccc(C2C3COc4ccccc4C3=NN2c2ccccc2)cc1` (stereo not given), -13.3% (inactive).
Turning to `C=C1C(=O)OC2/C=C(\CO)CC/C=C(\CO)CC(OC(=O)C(C)C)C12` (stereo not given), the growth inhibition was -41.5% (inactive).
With `CCCCCCCCCOCC(O)COc1ccccc1[N+](=O)[O-]` (stereo not given) the figure was -5.5% (inactive); with `C1CCCCNCCC1`, -27.3% (inactive); with `O=C(O)c1ccccc1C(=O)NNC(=O)c1ccccc1C(=O)O`, -13.6% (inactive).
With `Cc1ccc2oc(C)[n+](CCC(=O)O)c2c1` the figure was 42% (inactive).
Under `Cc1ccc(N2C(=O)CC(Sc3ccccc3N)C2=O)cc1Cl` (stereo not given) stands -11.9% (inactive); under `CCOC(=O)c1c(C)nc(C)c(C(=O)OCC)c1-c1cccc([N+](=O)[O-])c1`, 25.9% (inactive).
As for `Cc1ccc(NC2=N/C(=C/c3ccccc3)C(Cl)=N2)cc1`, the growth inhibition was -51% (inactive).
In the case of `CC(=O)CC1CCCC(CC(C)=O)N1C` (stereo not given), the growth inhibition was 0.2% (inactive).
On to `C=CCNC(=S)N/N=C\c1cc(OC)c(OC)c(OC)c1`, for which the growth inhibition was -34.6% (inactive).
Under `COc1ccc(COC(=O)N=[N+]=[N-])cc1` stands 13.4% (inactive).
